{
  "source": "PubChem BioAssay AID1159580",
  "about": "(chemical genetic matrix, 2015)",
  "assay": "chemical genetic growth profiling, strain panel (AID 1159580);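 note: tested at 20 µM; growth read once vehicle control cultures reached saturation at 30 °C; 1 = growth at the plate median or of vehicle wells; lower values mean less growth of the strain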",
  "conditions": "S. cerevisiae deletion strains, growth OD",
  "note": "Several values for one entry are separate records, joined by “and”; a condition that tells them apart may be missing. Equal values may be shown once. Hit rate of the full screen: of about 5,500 compounds, about 2,000 (36%) were called active. Roughly 18% stayed inconclusive and do not appear here. The list shows a part of the results. Values without a mark were called inactive. Cut-off read from the data, not from the text of the source: active = normalized growth mostly below about 0.91 (no sharp cut-off); inconclusive = no clear call, values can overlap the other calls; inactive = mostly above about 0.92.",
  "data": [
    {"smiles": "C[C@@H]1CC[C@H]2[C@@H](C)C(=O)O[C@@H]3O[C@@]4(C)CC[C@@H]1[C@]32OO4", "values": [
      {"measurement": "normalized growth", "setting": "locus YAL013W, strain DEP1, stronger effect = lower value", "result": 0.924},
      {"measurement": "normalized growth", "setting": "locus YAL021C, strain ccr4, stronger effect = lower value", "result": "0.741 (active)"},
      {"measurement": "normalized growth", "setting": "locus YAL026C, strain drs2, stronger effect = lower value", "result": "0.824 (active)"},
      {"measurement": "normalized growth", "setting": "locus YAL030W, strain snc1, stronger effect = lower value", "result": "0.89 (active)"},
      {"measurement": "normalized growth", "setting": "locus YBL061C, strain skt5, stronger effect = lower value", "result": "0.903 (active)"},
      {"measurement": "normalized growth", "setting": "locus YBR009C, strain hhf1, stronger effect = lower value", "result": "0.788 (active)"},
      {"measurement": "normalized growth", "setting": "locus YBR021W, strain FUR4, stronger effect = lower value", "result": 0.948},
      {"measurement": "normalized growth", "setting": "locus YBR023C, strain chs3, stronger effect = lower value", "result": "0.906 (active)"},
      {"measurement": "normalized growth", "setting": "locus YBR171W, strain sec66, stronger effect = lower value", "result": "0.889 (active)"},
      {"measurement": "normalized growth", "setting": "locus YBR229C, strain ROT2, stronger effect = lower value", "result": 0.942},
      {"measurement": "normalized growth", "setting": "locus YBR231C, strain swc5, stronger effect = lower value", "result": "0.713 (active)"},
      {"measurement": "normalized growth", "setting": "locus YBR279W, strain paf1, stronger effect = lower value", "result": "0.864 (active)"},
      {"measurement": "normalized growth", "setting": "locus YCL011C, strain gbp2, stronger effect = lower value", "result": "0.869 (active)"},
      {"measurement": "normalized growth", "setting": "locus YCL016C, strain dcc1, stronger effect = lower value", "result": "0.837 (active)"},
      {"measurement": "normalized growth", "setting": "locus YCL029C, strain bik1, stronger effect = lower value", "result": "0.887 (active)"},
      {"measurement": "normalized growth", "setting": "locus YCL069W, strain vba3, stronger effect = lower value", "result": "0.924 (active)"},
      {"measurement": "normalized growth", "setting": "locus YCR088W, strain abp1, stronger effect = lower value", "result": "0.921 (active)"},
      {"measurement": "normalized growth", "setting": "locus YDL005C, strain med2, stronger effect = lower value", "result": 0.967},
      {"measurement": "normalized growth", "setting": "locus YDL035C, strain GPR1, stronger effect = lower value", "result": "0.825 (active)"},
      {"measurement": "normalized growth", "setting": "locus YDL040C, strain nat1, stronger effect = lower value", "result": 0.949},
      {"measurement": "normalized growth", "setting": "locus YDL074C, strain BRE1, stronger effect = lower value", "result": 0.83},
      {"measurement": "normalized growth", "setting": "locus YDL101C, strain DUN1, stronger effect = lower value", "result": 0.913},
      {"measurement": "normalized growth", "setting": "locus YDL134C, strain PPH21, stronger effect = lower value", "result": "0.818 (active)"},
      {"measurement": "normalized growth", "setting": "locus YDL185W, strain tfp1, stronger effect = lower value", "result": "0.875 (active)"},
      {"measurement": "normalized growth", "setting": "locus YDL192W, strain arf1, stronger effect = lower value", "result": "0.867 (active)"},
      {"measurement": "normalized growth", "setting": "locus YDR001C, strain nth1, stronger effect = lower value", "result": 0.932},
      {"measurement": "normalized growth", "setting": "locus YDR069C, strain doa4, stronger effect = lower value", "result": "0.872 (active)"},
      {"measurement": "normalized growth", "setting": "locus YDR101C, strain arx1, stronger effect = lower value", "result": "0.887 (active)"},
      {"measurement": "normalized growth", "setting": "locus YDR137W, strain rgp1, stronger effect = lower value", "result": "0.388 (active)"},
      {"measurement": "normalized growth", "setting": "locus YDR150W, strain NUM1, stronger effect = lower value", "result": "0.899 (active)"},
      {"measurement": "normalized growth", "setting": "locus YDR159W, strain sac3, stronger effect = lower value", "result": "0.595 (active)"},
      {"measurement": "normalized growth", "setting": "locus YDR162C, strain NBP2, stronger effect = lower value", "result": "0.817 (active)"},
      {"measurement": "normalized growth", "setting": "locus YDR195W, strain ref2", "result": 0.956},
      {"measurement": "normalized growth", "setting": "locus YDR297W, strain sur2, stronger effect = lower value", "result": "0.893 (active)"},
      {"measurement": "normalized growth", "setting": "locus YDR318W, strain mcm21, stronger effect = lower value", "result": "0.841 (active)"},
      {"measurement": "normalized growth", "setting": "locus YDR334W, strain swr1, stronger effect = lower value", "result": 0.917},
      {"measurement": "normalized growth", "setting": "locus YDR335W, strain msn5, stronger effect = lower value", "result": "0.853 (active)"},
      {"measurement": "normalized growth", "setting": "locus YDR388W, stronger effect = lower value", "result": "0.868 (active)"},
      {"measurement": "normalized growth", "setting": "locus YDR392W, strain spt3, stronger effect = lower value", "result": "0.374 (active)"},
      {"measurement": "normalized growth", "setting": "locus YDR502C, strain sam2, stronger effect = lower value", "result": "0.815 (active)"},
      {"measurement": "normalized growth", "setting": "locus YEL003W, strain gim4, stronger effect = lower value", "result": "0.808 (active)"},
      {"measurement": "normalized growth", "setting": "locus YEL037C, strain rad23, stronger effect = lower value", "result": "0.915 (active)"},
      {"measurement": "normalized growth", "setting": "locus YEL061C, strain CIN8 (second series), stronger effect = lower value", "result": "0.889 (active)"},
      {"measurement": "normalized growth", "setting": "locus YEL061C, strain CIN8, stronger effect = lower value", "result": "0.891 (active)"},
      {"measurement": "normalized growth", "setting": "locus YER015W, strain faa2, stronger effect = lower value", "result": "0.761 (active)"},
      {"measurement": "normalized growth", "setting": "locus YER016W, strain bim1, stronger effect = lower value", "result": "0.904 (active)"},
      {"measurement": "normalized growth", "setting": "locus YER110C, stronger effect = lower value", "result": 0.932},
      {"measurement": "normalized growth", "setting": "locus YER111C, strain swi4, stronger effect = lower value", "result": 0.93},
      {"measurement": "normalized growth", "setting": "locus YER155C, strain BEM2 (second series), stronger effect = lower value", "result": "0.655 (active)"},
      {"measurement": "normalized growth", "setting": "locus YER155C, strain BEM2, stronger effect = lower value", "result": "0.922 (active)"},
      {"measurement": "normalized growth", "setting": "locus YER167W, strain BCK2, stronger effect = lower value", "result": "0.784 (active)"},
      {"measurement": "normalized growth", "setting": "locus YFR010W, strain ubp6, stronger effect = lower value", "result": "0.841 (active)"},
      {"measurement": "normalized growth", "setting": "locus YGL078C, strain dbp3, stronger effect = lower value", "result": 0.939},
      {"measurement": "normalized growth", "setting": "locus YGL086W, strain mad1, stronger effect = lower value", "result": "0.827 (active)"},
      {"measurement": "normalized growth", "setting": "locus YGL167C, strain pmr1, stronger effect = lower value", "result": 0.973},
      {"measurement": "normalized growth", "setting": "locus YGL173C, strain kem1, stronger effect = lower value", "result": 0.907},
      {"measurement": "normalized growth", "setting": "locus YGL227W, strain vid30, stronger effect = lower value", "result": 0.95},
      {"measurement": "normalized growth", "setting": "locus YGL240W, strain doc1, stronger effect = lower value", "result": "0.757 (active)"},
      {"measurement": "normalized growth", "setting": "locus YGL248W, strain PDE1, stronger effect = lower value", "result": "0.818 (active)"},
      {"measurement": "normalized growth", "setting": "locus YGL253W, strain hxk2, stronger effect = lower value", "result": "0.707 (active)"},
      {"measurement": "normalized growth", "setting": "locus YGR078C, strain PAC10, stronger effect = lower value", "result": "0.789 (active)"},
      {"measurement": "normalized growth", "setting": "locus YGR135W, strain pre9, stronger effect = lower value", "result": "0.858 (active)"},
      {"measurement": "normalized growth", "setting": "locus YGR252W, strain gcn5, stronger effect = lower value", "result": 0.854},
      {"measurement": "normalized growth", "setting": "locus YHR013C, strain ard1, stronger effect = lower value", "result": "0.781 (active)"},
      {"measurement": "normalized growth", "setting": "locus YHR027C, strain rpn1, stronger effect = lower value", "result": "0.781 (active)"},
      {"measurement": "normalized growth", "setting": "locus YHR030C, strain SLT2, stronger effect = lower value", "result": "0.837 (active) and 0.62 (active)"},
      {"measurement": "normalized growth", "setting": "locus YHR079C, strain IRE1 (second series), stronger effect = lower value", "result": "0.89 (active)"},
      {"measurement": "normalized growth", "setting": "locus YHR079C, strain IRE1, stronger effect = lower value", "result": "0.654 (active)"},
      {"measurement": "normalized growth", "setting": "locus YHR094C, strain hxt1, stronger effect = lower value", "result": 0.94},
      {"measurement": "normalized growth", "setting": "locus YHR129C, strain ARP1, stronger effect = lower value", "result": "0.89 (active)"},
      {"measurement": "normalized growth", "setting": "locus YHR142W, strain chs7, stronger effect = lower value", "result": "0.856 (active)"},
      {"measurement": "normalized growth", "setting": "locus YHR200W, strain rpn10, stronger effect = lower value", "result": "0.851 (active)"},
      {"measurement": "normalized growth", "setting": "locus YIL066C, strain RNR3, stronger effect = lower value", "result": "0.805 (active)"},
      {"measurement": "normalized growth", "setting": "locus YIL073C, strain SPO22, stronger effect = lower value", "result": 0.741},
      {"measurement": "normalized growth", "setting": "locus YIL125W, strain kgd1, stronger effect = lower value", "result": "0.893 (active)"},
      {"measurement": "normalized growth", "setting": "locus YIR030C, strain dcg1, stronger effect = lower value", "result": "0.918 (active)"},
      {"measurement": "normalized growth", "setting": "locus YJL092W, strain hpr5, stronger effect = lower value", "result": "0.859 (active)"},
      {"measurement": "normalized growth", "setting": "locus YJL095W, strain BCK1 (second series), stronger effect = lower value", "result": "0.798 (active)"},
      {"measurement": "normalized growth", "setting": "locus YJL095W, strain BCK1, stronger effect = lower value", "result": "0.625 (active) and 0.71 (active)"},
      {"measurement": "normalized growth", "setting": "locus YJL115W, strain asf1, stronger effect = lower value", "result": "0.861 (active)"},
      {"measurement": "normalized growth", "setting": "locus YJL129C, strain trk1, stronger effect = lower value", "result": "0.703 (active)"},
      {"measurement": "normalized growth", "setting": "locus YJL134W, strain LCB3, stronger effect = lower value", "result": "0.927 (active)"},
      {"measurement": "normalized growth", "setting": "locus YJL154C, strain vps35, stronger effect = lower value", "result": 0.928},
      {"measurement": "normalized growth", "setting": "locus YJL164C, strain tpk1, stronger effect = lower value", "result": "0.871 (active)"},
      {"measurement": "normalized growth", "setting": "locus YJL166W, strain qcr8, stronger effect = lower value", "result": "0.813 (active)"},
      {"measurement": "normalized growth", "setting": "locus YJL168C, strain set2, stronger effect = lower value", "result": "0.915 (active)"},
      {"measurement": "normalized growth", "setting": "locus YJL187C, strain SWE1 (second series), stronger effect = lower value", "result": "0.843 (active)"},
      {"measurement": "normalized growth", "setting": "locus YJR043C, strain POL32, stronger effect = lower value", "result": 0.867},
      {"measurement": "normalized growth", "setting": "locus YJR066W, strain TOR1, stronger effect = lower value", "result": "0.738 (active)"},
      {"measurement": "normalized growth", "setting": "locus YJR075W, strain HOC1, stronger effect = lower value", "result": "0.79 (active)"}
    ]}
  ]
}
